Data reported in PubChem BioAssay AID1159580 (chemical genetic matrix, 2015).
In all, about 5,500 compounds went through this assay and about 2,000 (36%) were called active. Not shown: some 18% with an inconclusive outcome. The list shows a part of the results. Unmarked numbers belong to inactive results. Rule as the data show it: active = normalized growth mostly below about 0.91 (no sharp cut-off); inconclusive = no clear call, values can overlap the other calls; inactive = mostly above about 0.92.

Assay: chemical genetic growth profiling, strain panel (AID 1159580);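 also: tested at 20 µM; growth read once vehicle control cultures reached saturation at 30 °C; 1 = growth at the plate median or of vehicle wells; lower values mean less growth of the strain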
Details: S. cerevisiae deletion strains, growth OD
[1] = locus YAR019C, strain CDC15, hits give low values
[2] = locus YBL105C, strain PKC1, hits give low values
[3] = locus YBR135W, strain CKS1, hits give low values
[4] = locus YBR136W, strain MEC1, hits give low values
[5] = locus YBR160W, strain CDC28, hits give low values
[6] = locus YDL017W, strain CDC7, hits give low values
[7] = locus YDL028C, strain MPS1, hits give low values
[8] = locus YDL101C, strain DUN1, hits give low values
[9] = locus YDL108W, strain KIN28, hits give low values
[10] = locus YDL132W, strain cdc53, hits give low values
[11] = locus YDL214C, strain PRR2, hits give low values
[12] = locus YDR052C, strain DBF4, hits give low values
[13] = locus YDR054C, strain cdc34, hits give low values
[14] = locus YDR226W, strain ADK1, hits give low values
[15] = locus YDR477W, strain SNF1, hits give low values
[16] = locus YER123W, strain YCK3, hits give low values
[17] = locus YER133W, strain GLC7, hits give low values
[18] = locus YFL009W, strain cdc4, hits give low values
[19] = locus YFL029C, strain CAK1, hits give low values
[20] = locus YFR003C, strain YPI1, hits give low values
[21] = locus YFR019W, strain FAB1, hits give low values
[22] = locus YFR028C, strain CDC14, hits give low values
[23] = locus YGR040W, strain KSS1, hits give low values
[24] = locus YGR052W, strain FMP48, hits give low values
[25] = locus YGR092W, strain DBF2, hits give low values
[26] = locus YHR030C, strain SLT2, hits give low values
[27] = locus YHR079C, strain IRE1, hits give low values
[28] = locus YHR082C, strain KSP1, hits give low values
[29] = locus YHR205W, strain SCH9, hits give low values
[30] = locus YIL147C, strain SLN1, hits give low values
[31] = locus YJL095W, strain BCK1, hits give low values
[32] = locus YJL128C, strain PBS2, hits give low values
[33] = locus YJL157C, strain FAR1, hits give low values
[34] = locus YJR016C, strain ILV3, hits give low values
[35] = locus YJR066W, strain TOR1 (second series), hits give low values
[36] = locus YJR066W, strain TOR1, hits give low values
[37] = locus YKL048C, strain ELM1, hits give low values
[38] = locus YKL067W, strain YNK1, hits give low values
[39] = locus YKL101W, strain HSL1, hits give low values
[40] = locus YKL193C, strain SDS22, hits give low values
[41] = locus YKL203C, strain TOR2, hits give low values
[42] = locus YLR113W, strain HOG1, hits give low values
[43] = locus YLR133W, strain CKI1, hits give low values
[44] = locus YLR403W, strain SFP1, hits give low values
[45] = locus YML070W, strain DAK1, hits give low values
[46] = locus YMR001C, strain CDC5, hits give low values
[47] = locus YMR205C, strain PFK2 (second series), hits give low values
[48] = locus YMR277W, strain FCP1, hits give low values
[49] = locus YNL006W, strain LST8, hits give low values
[50] = locus YNL020C, strain ARK1, hits give low values
[51] = locus YNL161W, strain CBK1, hits give low values
[52] = locus YNL183C, strain NPR1, hits give low values
[53] = locus YNL207W, strain RIO2, hits give low values
[54] = locus YNL222W, strain SSU72, hits give low values
[55] = locus YNL307C, strain MCK1 (second series), hits give low values
[56] = locus YOL078W, strain AVO1, hits give low values
[57] = locus YOL136C, strain PFK27, hits give low values
[58] = locus YOR061W, strain CKA2, hits give low values
[59] = locus YOR119C, strain RIO1, hits give low values
[60] = locus YOR231W, strain MKK1, hits give low values
[61] = locus YOR329C, strain SCD5, hits give low values
[62] = locus YPL031C, strain PHO85, hits give low values
[63] = locus YPL153C, strain RAD53, hits give low values
[64] = locus YPL204W, strain HRR25, hits give low values
[65] = locus YPL209C, strain IPL1, hits give low values
[66] = locus YPL256C, strain CLN2, hits give low values
[67] = locus YPR025C, strain CCL1, hits give low values
[68] = locus YPR106W, strain ISR1, hits give low values
[69] = locus YPR111W, strain DBF20, hits give low values
[70] = strain NNK1, hits give low values
[71] = strain TSCII, hits give low values

Compound `COc1cc(NC(=S)NNS(=O)(=O)c2ccc(C)cc2)c(OC)cc1Cl` has a normalized growth [1] of 0.982, a normalized growth [2] of 0.974 and a normalized growth [3] of 0.978. For the same compound, the normalized growth [4] was 0.971, the normalized growth [5] was 0.984 and the normalized growth [6] was 0.984. It also gave a normalized growth [7] of 0.982, a normalized growth [8] of 0.976 and a normalized growth [9] of 0.984. The normalized growth [10] was 0.974, the normalized growth [11] was 0.939 and the normalized growth [12] was 0.986. The normalized growth [13] was 0.949, the normalized growth [14] was 0.974 and the normalized growth [15] was 0.933. The normalized growth [16] was 0.921, the normalized growth [17] was 0.953 and the normalized growth [18] was 0.982. For the same compound, the normalized growth [19] was 0.976, the normalized growth [20] was 0.985 and the normalized growth [21] was 0.955. The normalized growth [22] was 0.968, the normalized growth [23] was 0.942 and the normalized growth [24] was 1.06. The normalized growth [25] was 1.01, the normalized growth [26] was 0.858 and the normalized growth [27] was 0.997. For the same compound, the normalized growth [28] was 1.02, the normalized growth [29] was 0.961 and the normalized growth [30] was 0.986. It also gave a normalized growth [31] of 0.927, a normalized growth [32] of 0.966 and a normalized growth [33] of 0.975. For the same compound, the normalized growth [34] was 0.977, the normalized growth [35] was 0.955 and the normalized growth [36] was 0.97. It also gave a normalized growth [37] of 0.953, a normalized growth [38] of 0.94 and a normalized growth [39] of 0.935. The normalized growth [40] was 0.97, the normalized growth [41] was 1 and the normalized growth [42] was 0.849 (active). For the same compound, the normalized growth [43] was 0.947, the normalized growth [44] was 0.959 and the normalized growth [45] was 0.942. The normalized growth [46] was 0.979, the normalized growth [47] was 0.947 and the normalized growth [48] was 0.963. For the same compound, the normalized growth [49] was 0.986, the normalized growth [50] was 0.96 and the normalized growth [51] was 0.984. It also gave a normalized growth [52] of 0.939, a normalized growth [53] of 0.981 and a normalized growth [54] of 0.973. For the same compound, the normalized growth [55] was 0.941, the normalized growth [56] was 0.971 and the normalized growth [57] was 0.929. It also gave a normalized growth [58] of 0.967, a normalized growth [59] of 1.05 and a normalized growth [60] of 0.994. It also gave a normalized growth [61] of 0.984, a normalized growth [62] of 0.95 and a normalized growth [63] of 0.95. The normalized growth [64] was 0.92, the normalized growth [65] was 0.972 and the normalized growth [66] was 0.886. It also gave a normalized growth [67] of 0.972, a normalized growth [68] of 0.977 and a normalized growth [69] of 0.951. For the same compound, the normalized growth [70] was 0.972 and the normalized growth [71] was 0.98.

Compound `COc1cc(NC(=S)N(C)C)c(OC)cc1Cl` has a normalized growth [1] of 0.984, a normalized growth [2] of 0.987 and a normalized growth [3] of 0.996. For the same compound, the normalized growth [4] was 0.977, the normalized growth [5] was 0.991 and the normalized growth [6] was 0.985. For the same compound, the normalized growth [7] was 0.987, the normalized growth [8] was 0.991 and the normalized growth [9] was 0.996. It also gave a normalized growth [10] of 0.999, a normalized growth [11] of 0.984 and a normalized growth [12] of 0.992. The normalized growth [13] was 0.983, the normalized growth [14] was 0.987 and the normalized growth [15] was 0.979. The normalized growth [16] was 0.978, the normalized growth [17] was 0.99 and the normalized growth [18] was 0.99. The normalized growth [19] was 0.983, the normalized growth [20] was 0.99 and the normalized growth [21] was 0.971. It also gave a normalized growth [22] of 0.995, a normalized growth [23] of 0.974 and a normalized growth [24] of 1.07. The normalized growth [25] was 0.992, the normalized growth [26] was 0.977 and the normalized growth [27] was 0.984. For the same compound, the normalized growth [28] was 1.03, the normalized growth [29] was 0.963 and the normalized growth [30] was 0.984. It also gave a normalized growth [31] of 0.982, a normalized growth [32] of 0.976 and a normalized growth [33] of 0.997. For the same compound, the normalized growth [34] was 0.993, the normalized growth [35] was 0.967 and the normalized growth [36] was 1. The normalized growth [37] was 0.991, the normalized growth [38] was 0.991 and the normalized growth [39] was 0.971. For the same compound, the normalized growth [40] was 0.986, the normalized growth [41] was 1.03 and the normalized growth [42] was 0.932. It also gave a normalized growth [43] of 0.987, a normalized growth [44] of 0.986 and a normalized growth [45] of 0.974. The normalized growth [46] was 0.985, the normalized growth [47] was 0.988 and the normalized growth [48] was 0.997. The normalized growth [49] was 0.984, the normalized growth [50] was 0.991 and the normalized growth [51] was 0.982. The normalized growth [52] was 0.968, the normalized growth [53] was 0.987 and the normalized growth [54] was 0.992. It also gave a normalized growth [55] of 1, a normalized growth [56] of 0.991 and a normalized growth [57] of 0.984. It also gave a normalized growth [58] of 0.996, a normalized growth [59] of 1.01 and a normalized growth [60] of 0.968. The normalized growth [61] was 0.984, the normalized growth [62] was 0.976 and the normalized growth [63] was 0.97. It also gave a normalized growth [64] of 0.991, a normalized growth [65] of 0.988 and a normalized growth [66] of 0.948. For the same compound, the normalized growth [67] was 0.999, the normalized growth [68] was 0.993 and the normalized growth [69] was 0.996. The normalized growth [70] was 1 and the normalized growth [71] was 0.989.

`COc1cc(NC(=S)NC(=O)c2ccccc2)c(OC)cc1Cl` showed a normalized growth [1] of 0.985, a normalized growth [2] of 0.995 and a normalized growth [3] of 0.99. The normalized growth [4] was 0.99, the normalized growth [5] was 0.997 and the normalized growth [6] was 0.998. It also gave a normalized growth [7] of 0.988, a normalized growth [8] of 0.998 and a normalized growth [9] of 0.981. The normalized growth [10] was 1, the normalized growth [11] was 0.962 and the normalized growth [12] was 0.996. For the same compound, the normalized growth [13] was 0.994, the normalized growth [14] was 0.996 and the normalized growth [15] was 0.973. It also gave a normalized growth [16] of 0.963, a normalized growth [17] of 0.986 and a normalized growth [18] of 0.994. The normalized growth [19] was 0.98, the normalized growth [20] was 0.998 and the normalized growth [21] was 0.974. The normalized growth [22] was 1, the normalized growth [23] was 0.963 and the normalized growth [24] was 1.04. The normalized growth [25] was 0.989, the normalized growth [26] was 0.949 and the normalized growth [27] was 0.979. For the same compound, the normalized growth [28] was 1, the normalized growth [29] was 0.9 and the normalized growth [30] was 0.993. It also gave a normalized growth [31] of 0.961, a normalized growth [32] of 0.971 and a normalized growth [33] of 0.989. It also gave a normalized growth [34] of 1, a normalized growth [35] of 0.951 and a normalized growth [36] of 0.997. The normalized growth [37] was 0.981, the normalized growth [38] was 0.974 and the normalized growth [39] was 0.939. For the same compound, the normalized growth [40] was 1, the normalized growth [41] was 1.05 and the normalized growth [42] was 0.91. The normalized growth [43] was 0.968, the normalized growth [44] was 0.941 and the normalized growth [45] was 0.957. The normalized growth [46] was 0.995, the normalized growth [47] was 0.977 and the normalized growth [48] was 1. The normalized growth [49] was 0.991, the normalized growth [50] was 0.977 and the normalized growth [51] was 1. It also gave a normalized growth [52] of 0.981, a normalized growth [53] of 1 and a normalized growth [54] of 0.992. The normalized growth [55] was 0.968, the normalized growth [56] was 0.999 and the normalized growth [57] was 0.968. The normalized growth [58] was 0.953, the normalized growth [59] was 0.983 and the normalized growth [60] was 0.962. It also gave a normalized growth [61] of 0.996, a normalized growth [62] of 0.971 and a normalized growth [63] of 0.966. It also gave a normalized growth [64] of 0.986, a normalized growth [65] of 0.995 and a normalized growth [66] of 0.959. For the same compound, the normalized growth [67] was 0.998, the normalized growth [68] was 0.989 and the normalized growth [69] was 0.986. For the same compound, the normalized growth [70] was 0.981 and the normalized growth [71] was 1.
